Results reported in PubChem BioAssay AID1159580 (chemical genetic matrix, 2015).
About 2,000 (36%) of roughly 5,500 compounds were called active. Roughly 18% stayed inconclusive and do not appear here. The list shows a part of the results. A number with no mark means an inactive call. No stated cut-off is given here; in the data, active means normalized growth mostly below about 0.91 (no sharp cut-off); inconclusive means no clear call, values can overlap the other calls; inactive means mostly above about 0.92.

Assay: chemical genetic growth profiling, strain panel (AID 1159580);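 further: tested at 20 µM; growth read once vehicle control cultures reached saturation at 30 °C; 1 = growth at the plate median or of vehicle wells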
Conditions: S. cerevisiae deletion strains, growth OD

## FC(F)(F)c1cccc(NNC(=S)Nc2ccccc2)c1
Locus YAR019C, strain CDC15, stronger effect = lower value
  normalized growth: 0.996
Locus YBL105C, strain PKC1, stronger effect = lower value
  normalized growth: 1
Locus YBR135W, strain CKS1, stronger effect = lower value
  normalized growth: 1
Locus YBR136W, strain MEC1, stronger effect = lower value
  normalized growth: 0.999
Locus YBR160W, strain CDC28, stronger effect = lower value
  normalized growth: 0.997
Locus YDL017W, strain CDC7, stronger effect = lower value
  normalized growth: 0.998
Locus YDL028C, strain MPS1, stronger effect = lower value
  normalized growth: 1
Locus YDL101C, strain DUN1, stronger effect = lower value
  normalized growth: 0.994
Locus YDL108W, strain KIN28, stronger effect = lower value
  normalized growth: 1.01
Locus YDL132W, strain cdc53, stronger effect = lower value
  normalized growth: 0.99
Locus YDL214C, strain PRR2, stronger effect = lower value
  normalized growth: 0.951
Locus YDR052C, strain DBF4, stronger effect = lower value
  normalized growth: 0.998
Locus YDR054C, strain cdc34, stronger effect = lower value
  normalized growth: 0.989
Locus YDR226W, strain ADK1, stronger effect = lower value
  normalized growth: 0.999
Locus YDR477W, strain SNF1, stronger effect = lower value
  normalized growth: 0.882
Locus YER123W, strain YCK3, stronger effect = lower value
  normalized growth: 0.912
Locus YER133W, strain GLC7, stronger effect = lower value
  normalized growth: 0.975
Locus YFL009W, strain cdc4, stronger effect = lower value
  normalized growth: 1
Locus YFL029C, strain CAK1, stronger effect = lower value
  normalized growth: 1
Locus YFR003C, strain YPI1, stronger effect = lower value
  normalized growth: 1.01
Locus YFR019W, strain FAB1, stronger effect = lower value
  normalized growth: 0.974
Locus YFR028C, strain CDC14, stronger effect = lower value
  normalized growth: 1
Locus YGR040W, strain KSS1, stronger effect = lower value
  normalized growth: 0.897
Locus YGR052W, strain FMP48, stronger effect = lower value
  normalized growth: 0.957
Locus YGR092W, strain DBF2, stronger effect = lower value
  normalized growth: 0.807
Locus YHR030C, strain SLT2, stronger effect = lower value
  normalized growth: 0.754 (active)
Locus YHR079C, strain IRE1, stronger effect = lower value
  normalized growth: 0.848
Locus YHR082C, strain KSP1, stronger effect = lower value
  normalized growth: 0.876
Locus YHR205W, strain SCH9, stronger effect = lower value
  normalized growth: 0.877
Locus YIL147C, strain SLN1, stronger effect = lower value
  normalized growth: 0.998
Locus YJL095W, strain BCK1, stronger effect = lower value
  normalized growth: 0.856
Locus YJL128C, strain PBS2, stronger effect = lower value
  normalized growth: 0.986
Locus YJL157C, strain FAR1, stronger effect = lower value
  normalized growth: 0.945
Locus YJR016C, strain ILV3, stronger effect = lower value
  normalized growth: 0.996
Locus YJR066W, strain TOR1 (second series), stronger effect = lower value
  normalized growth: 0.812
Locus YJR066W, strain TOR1, stronger effect = lower value
  normalized growth: 0.861
Locus YKL048C, strain ELM1, stronger effect = lower value
  normalized growth: 0.948
Locus YKL067W, strain YNK1, stronger effect = lower value
  normalized growth: 0.937
Locus YKL101W, strain HSL1, stronger effect = lower value
  normalized growth: 0.907
Locus YKL193C, strain SDS22, stronger effect = lower value
  normalized growth: 1
Locus YKL203C, strain TOR2, stronger effect = lower value
  normalized growth: 0.968
Locus YLR113W, strain HOG1, stronger effect = lower value
  normalized growth: 0.764 (active)
Locus YLR133W, strain CKI1, stronger effect = lower value
  normalized growth: 0.946
Locus YLR403W, strain SFP1, stronger effect = lower value
  normalized growth: 0.929
Locus YML070W, strain DAK1, stronger effect = lower value
  normalized growth: 0.947
Locus YMR001C, strain CDC5, stronger effect = lower value
  normalized growth: 1.01
Locus YMR205C, strain PFK2 (second series), stronger effect = lower value
  normalized growth: 0.971
Locus YMR277W, strain FCP1, stronger effect = lower value
  normalized growth: 0.994
Locus YNL006W, strain LST8, stronger effect = lower value
  normalized growth: 1
Locus YNL020C, strain ARK1, stronger effect = lower value
  normalized growth: 0.925
Locus YNL161W, strain CBK1, stronger effect = lower value
  normalized growth: 0.997
Locus YNL183C, strain NPR1, stronger effect = lower value
  normalized growth: 0.874
Locus YNL207W, strain RIO2, stronger effect = lower value
  normalized growth: 0.998
Locus YNL222W, strain SSU72, stronger effect = lower value
  normalized growth: 0.999
Locus YNL307C, strain MCK1 (second series), stronger effect = lower value
  normalized growth: 0.825
Locus YOL078W, strain AVO1, stronger effect = lower value
  normalized growth: 0.995
Locus YOL136C, strain PFK27, stronger effect = lower value
  normalized growth: 0.938
Locus YOR061W, strain CKA2, stronger effect = lower value
  normalized growth: 0.856
Locus YOR119C, strain RIO1, stronger effect = lower value
  normalized growth: 0.993
Locus YOR231W, strain MKK1, stronger effect = lower value
  normalized growth: 0.882
Locus YOR329C, strain SCD5, stronger effect = lower value
  normalized growth: 0.996
Locus YPL031C, strain PHO85, stronger effect = lower value
  normalized growth: 0.894
Locus YPL153C, strain RAD53, stronger effect = lower value
  normalized growth: 0.919
Locus YPL204W, strain HRR25, stronger effect = lower value
  normalized growth: 0.89
Locus YPL209C, strain IPL1, stronger effect = lower value
  normalized growth: 0.997
Locus YPL256C, strain CLN2, stronger effect = lower value
  normalized growth: 0.848 (active)
Locus YPR025C, strain CCL1, stronger effect = lower value
  normalized growth: 1
Locus YPR106W, strain ISR1, stronger effect = lower value
  normalized growth: 1.01
Locus YPR111W, strain DBF20, stronger effect = lower value
  normalized growth: 1
Strain NNK1, stronger effect = lower value
  normalized growth: 0.995
Strain TSCII, stronger effect = lower value
  normalized growth: 1
